Laboratory results published in PubChem BioAssay (Tox21).
Inconclusive results are not listed. Calls of active or inactive are those of the source. Unless noted, calls follow the shape of the dose curve; as a rule, active = well fitted curve in the direction sought with a large enough effect in the repeat runs; inconclusive = weak or mixed curves; inactive = no such curve, though single readings can be large; an effect the other way counts as inactive or inconclusive.

How the values were obtained:
[1] = qHTS assay to identify aromatase inhibitors - cell viability counter screen (AID 743084);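 also: cells stimulated with testosterone during compound exposure; nearly all actives have a fitted effect of over 55% in size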
[2] = target: Aryl hydrocarbon receptor (Homo sapiens) (UniProt P35869); assay: qHTS assay to identify small molecule that activate the aryl hydrocarbon receptor (AhR) signaling pathway (AID 743085);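 also: HG2L7.5c1 human HepG2 liver cells with stably integrated DRE-driven firefly reporter; series mostly up to about 70 µM; nearly all actives have a fitted effect of over 15% in size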
Summary of the method: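 A multiplexed format paired cell viability (CellTiter-Fluor fluorescence) with AhR-dependent luciferase output (ONE-Glo luminescence) in the same wells of HepG2 DRE-luc cells after 24 h compound exposure at 37C.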

[3] = qHTS assay to identify small molecule that activate the aryl hydrocarbon receptor (AhR) signaling pathway - cell viability counter screen (AID 743086);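 also: HepG2 liver cells carrying the AhR DRE luciferase reporter; series mostly up to about 70 µM; nearly all actives have a fitted effect of over 45% in size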
Summary of the method: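 HepG2-AhR-luc (HG2L7.5c1) cells, 4000/well, were preincubated 5 h at 37C, exposed to compound in qHTS format for 24 hr at 37C, then given CellTiter-Fluor for 30 min; viability was read as fluorescence in the reporter wells.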

[4] = target: Peroxisome proliferator-activated receptor gamma (Homo sapiens) (UniProt P37231); assay: qHTS assay to identify small molecule antagonists of the peroxisome proliferator-activated receptor gamma (PPARg) signaling pathway (AID 743191; calls by dose curve; also: series mostly up to about 63 µM; nearly all actives have a fitted effect of over 30% in size)
Summary of the method: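 GeneBLAzer PPARg UAS-bla HEK293H cells carrying a UAS-driven beta-lactamase reporter were plated at 3000 cells/well, preincubated 5 h at 37C, then given compound for 17 h at 37C; LiveBLAzer B/G FRET substrate was read after 1 h at room temperature.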

[5] = qHTS assay to identify small molecule antagonists of the peroxisome proliferator-activated receptor gamma (PPARg) signaling pathway - cell viability counter screen (AID 743194); conditions: Potency: co-treated with 50 nM rosiglitazone unless noted; also: nearly all actives have a fitted effect of over 55% in size
Summary of the method: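 PPARg-UAS-bla HEK293H cells were plated, rested 5 h at 37 C, then treated with compounds plus rosiglitazone (50 nM final) for 17 h at 37 C; viability was then read by CellTiter-Glo luminescence after 30 min at room temperature.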

[6] = qHTS assay for small molecule agonists of the antioxidant response element (ARE) signaling pathway (AID 743202; active = well fitted activation curve with a large enough effect in the signal ratio in the repeat runs, not every such curve was filed as active; the % refers to the signal ratio)
Summary of the method: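 Compounds delivered in DMSO to ARE-bla HepG2 cells (2,000 cells/well, pre-incubated 5 h) and left 16 h at 37 C. LiveBLAzer B/G FRET substrate then added for 2 h at RT before fluorescence reading.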

[7] = qHTS assay for small molecule agonists of the antioxidant response element (ARE) signaling pathway - cell viability counter screen (AID 743203; calls by dose curve; also: nearly all actives have a fitted effect of over 55% in size)
Summary of the method: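 ARE-bla HepG2 cells were plated, rested 5 h at 37C/5% CO2, then exposed to compounds in DMSO for 16 h. Viability was read as CellTiter-Glo luminescence after 30 min at room temperature, in the same wells as the ARE screen.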

[8] = qHTS assay for small molecule activators of the heat shock response signaling pathway - cell viability counter screen (AID 743209); also: nearly all actives have a fitted effect of over 50% in size
Summary of the method: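 HSE-bla HeLa cells plated overnight, then exposed to Tox21 compounds (23 nL in DMSO) for 5 h at 37 C. After the bla reporter read, CellTiter-Glo was added in the same wells and luminescence read after 30 min at room temperature.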

[9] = qHTS assay for small molecule activators of the heat shock response signaling pathway (AID 743210; active = well fitted activation curve with a large enough effect in the signal ratio in the repeat runs, with a control signal flat, not every such curve was filed as active; the % refers to the signal ratio;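 also: HeLa cells with beta-lactamase reporter driven by heat shock elements; series mostly up to about 63 µM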)
Summary of the method: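 Reporter gene assay: HeLa cells stably bearing an HSE-bla construct, compound treatment 5 h at 37 C, LiveBLAzer substrate 2.5 h at RT, fluorescence intensity.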

[10] = qHTS assay to identify small molecule agonists of the peroxisome proliferator-activated receptor delta (PPARd) signaling pathway - cell viability counter screen (AID 743211); also: nearly all actives have a fitted effect of over 55% in size
Summary of the method: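 Tox21 library compounds, delivered in DMSO, were incubated 17 h with PPARd-bla HEK293H cells; cytotoxicity was taken from CellTiter-Glo luminescence read 30 min after reagent addition.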

[11] = target: Peroxisome proliferator-activated receptor delta (Homo sapiens) (UniProt Q03181); assay: qHTS assay to identify small molecule agonists of the peroxisome proliferator-activated receptor delta (PPARd) signaling pathway (AID 743212; calls by dose curve)
Summary of the method: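 A PPARd-bla HEK293H line with beta-lactamase under an Upstream Activator Sequence is treated with compounds at 37 C. Substrate loading for 2 h at room temperature precedes the fluorescence measurement.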

[12] = qHTS assay to identify small molecule antagonists of the peroxisome proliferator-activated receptor delta (PPARd) signaling pathway - cell viability counter screen (AID 743213); also: nearly all actives have a fitted effect of over 50% in size
Summary of the method: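 PPARd-bla HEK293H cells (3000/well) got compound plus 300 nM L165041 agonist for 17 h at 37 C. Viability in the same wells came from CellTiter-Glo luminescence after 30 min at room temperature.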

[13] = target: Peroxisome proliferator-activated receptor delta (Homo sapiens) (UniProt Q03181); assay: qHTS assay to identify small molecule antagonists of the peroxisome proliferator-activated receptor delta (PPARd) signaling pathway (AID 743215; active = well fitted inhibition curve with a large enough effect in the signal ratio in the repeat runs, not every such curve was filed as active; the % refers to the signal ratio;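 also: cells stimulated with agonist L165041 at 300 nM final during compound exposure; series mostly up to about 62 µM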)
Summary of the method: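 PPARd-bla HEK293H cells (UAS-bla reporter) preincubated 5 h, then given compound plus 300 nM final L165041 agonist for 17 h at 37 C. Beta-lactamase activity read by LiveBLAzer B/G FRET substrate fluorescence after 2 h at room temperature.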

[14] = qHTS assay to identify small molecule agonists of the farnesoid-X-receptor (FXR) signaling pathway - cell viability counter screen (AID 743218); also: nearly all actives have a fitted effect of over 45% in size
Summary of the method: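 FXR-UAS-bla HEK 293T cells exposed to compounds for 16 h at 37C. Cytotoxicity read in the same wells by CellTiter-Glo luminescence after 30 min at room temperature, following the beta-lactamase FRET read.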

[15] = target: Vitamin D3 receptor (Homo sapiens) (UniProt P11473); assay: qHTS assay to identify small molecule agonists of the vitamin D receptor (VDR) signaling pathway (AID 743222; calls by dose curve)
Summary of the method: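 VDR-bla cells plated 4 h at 37 C, then exposed to compounds for 16 h at 37 C. Beta-lactamase reporter activity measured by fluorescence after 2 h room-temperature loading with LiveBLAzer B/G FRET substrate.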

[16] = target: Vitamin D3 receptor (Homo sapiens) (UniProt P11473); assay: qHTS assay to identify small molecule antagonists of the vitamin D receptor (VDR) signaling pathway (AID 743223; active = well fitted inhibition curve with a large enough effect in the signal ratio in the repeat runs, not every such curve was filed as active; the % refers to the signal ratio)
Summary of the method: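 Quantitative HTS in VDR-bla reporter cells stimulated with 1alpha,25-dihydroxyvitamin D3, 3 nM final. Compound exposure 16 h, 37C, 5% CO2. Read-out: beta-lactamase FRET substrate fluorescence, 2 h RT.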

[17] = target: Bile acid receptor (Homo sapiens) (UniProt Q96RI1); assay: qHTS assay to identify small molecule antagonists of the farnesoid-X-receptor (FXR) signaling pathway (AID 743217; active = well fitted inhibition curve with a large enough effect in the signal ratio in the repeat runs, not every such curve was filed as active; the % refers to the signal ratio)
Summary of the method: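 FXR-UAS-bla HEK 293T cells (beta-lactamase reporter) given compound plus chenodeoxycholic acid (50 uM final), 16 h at 37C. LiveBLAzer B/G FRET substrate added for 2 h at room temperature; fluorescence read.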

[18] = target: Bile acid receptor (Homo sapiens) (UniProt Q96RI1); assay: qHTS assay to identify small molecule agonists of the farnesoid-X-receptor (FXR) signaling pathway (AID 743220; active = well fitted activation curve with a large enough effect in the signal ratio in the repeat runs, not every such curve was filed as active; the % refers to the signal ratio)
Summary of the method: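 Beta-lactamase reporter under UAS control in GeneBLAzer FXR HEK 293T cells (5000/well) measured with LiveBLAzer FRET substrate after 2 h at room temperature. Compound exposure lasted 16 h at 37C.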

[19] = qHTS assay to identify small molecule antagonists of the farnesoid-X-receptor (FXR) signaling pathway - cell viability counter screen (AID 743221; active = well fitted cell-killing curve with a large enough effect in the repeat runs, not every such curve was filed as active; also: nearly all actives have a fitted effect of over 50% in size)
Summary of the method: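 Cytotoxicity is taken from ATP luminescence (CellTiter-Glo, 30 min, room temperature) in FXR-bla HEK 293T cells previously incubated 16 h at 37 C with compound and chenodeoxycholic acid at 50 uM final.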

Measured: Potency

Chain of Bile acid receptor (Homo sapiens) (Q96RI1 whole entry, looked up): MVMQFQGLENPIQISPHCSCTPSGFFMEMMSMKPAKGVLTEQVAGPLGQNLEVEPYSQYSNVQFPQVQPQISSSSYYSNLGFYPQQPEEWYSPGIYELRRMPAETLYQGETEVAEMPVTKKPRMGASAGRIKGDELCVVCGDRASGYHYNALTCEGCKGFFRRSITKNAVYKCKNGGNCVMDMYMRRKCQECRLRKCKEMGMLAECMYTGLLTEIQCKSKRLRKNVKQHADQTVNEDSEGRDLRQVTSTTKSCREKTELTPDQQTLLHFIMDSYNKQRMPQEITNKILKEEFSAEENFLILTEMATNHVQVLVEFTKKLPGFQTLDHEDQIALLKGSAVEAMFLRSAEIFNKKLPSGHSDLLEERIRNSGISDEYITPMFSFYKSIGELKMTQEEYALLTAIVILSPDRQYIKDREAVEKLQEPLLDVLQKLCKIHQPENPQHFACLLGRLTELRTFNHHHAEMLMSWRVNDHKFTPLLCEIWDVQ
Chain of Aryl hydrocarbon receptor (Homo sapiens) (P35869 whole entry, looked up): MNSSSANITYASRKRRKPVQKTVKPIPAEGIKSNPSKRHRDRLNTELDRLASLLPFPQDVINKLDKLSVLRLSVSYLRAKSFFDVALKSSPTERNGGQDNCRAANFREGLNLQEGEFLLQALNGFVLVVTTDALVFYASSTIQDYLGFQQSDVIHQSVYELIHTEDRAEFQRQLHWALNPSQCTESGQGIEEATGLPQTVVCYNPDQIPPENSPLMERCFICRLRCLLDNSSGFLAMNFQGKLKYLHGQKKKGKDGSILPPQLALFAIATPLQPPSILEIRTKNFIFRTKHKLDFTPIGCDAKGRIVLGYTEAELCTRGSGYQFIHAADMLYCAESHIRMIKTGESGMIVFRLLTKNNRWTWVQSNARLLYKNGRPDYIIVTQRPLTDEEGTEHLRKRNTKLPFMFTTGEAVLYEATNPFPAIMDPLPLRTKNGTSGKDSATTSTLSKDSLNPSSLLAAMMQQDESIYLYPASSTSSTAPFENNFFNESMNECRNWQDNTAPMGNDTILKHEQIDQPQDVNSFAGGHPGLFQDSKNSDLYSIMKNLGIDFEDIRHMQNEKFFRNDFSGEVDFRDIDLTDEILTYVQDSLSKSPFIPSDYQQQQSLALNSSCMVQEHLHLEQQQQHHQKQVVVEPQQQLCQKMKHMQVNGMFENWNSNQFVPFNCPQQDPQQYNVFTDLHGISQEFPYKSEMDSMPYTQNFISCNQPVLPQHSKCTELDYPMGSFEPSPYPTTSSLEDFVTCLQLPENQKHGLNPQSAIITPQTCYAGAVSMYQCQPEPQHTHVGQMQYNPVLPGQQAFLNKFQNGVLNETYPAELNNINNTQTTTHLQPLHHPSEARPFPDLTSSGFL
Chain of Vitamin D3 receptor (Homo sapiens) (P11473 whole entry, looked up): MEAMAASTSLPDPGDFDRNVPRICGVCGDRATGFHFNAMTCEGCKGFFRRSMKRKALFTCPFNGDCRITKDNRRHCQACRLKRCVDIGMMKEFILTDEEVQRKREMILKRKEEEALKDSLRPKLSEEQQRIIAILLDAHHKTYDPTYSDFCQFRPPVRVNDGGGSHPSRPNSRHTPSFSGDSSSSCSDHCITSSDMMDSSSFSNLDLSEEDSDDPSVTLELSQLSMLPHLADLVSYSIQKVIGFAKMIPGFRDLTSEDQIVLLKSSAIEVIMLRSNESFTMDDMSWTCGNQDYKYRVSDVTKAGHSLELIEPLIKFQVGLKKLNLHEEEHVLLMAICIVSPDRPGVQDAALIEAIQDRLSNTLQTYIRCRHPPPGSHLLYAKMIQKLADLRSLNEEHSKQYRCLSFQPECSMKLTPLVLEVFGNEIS
Chain of Peroxisome proliferator-activated receptor gamma (Homo sapiens) (P37231 whole entry, looked up): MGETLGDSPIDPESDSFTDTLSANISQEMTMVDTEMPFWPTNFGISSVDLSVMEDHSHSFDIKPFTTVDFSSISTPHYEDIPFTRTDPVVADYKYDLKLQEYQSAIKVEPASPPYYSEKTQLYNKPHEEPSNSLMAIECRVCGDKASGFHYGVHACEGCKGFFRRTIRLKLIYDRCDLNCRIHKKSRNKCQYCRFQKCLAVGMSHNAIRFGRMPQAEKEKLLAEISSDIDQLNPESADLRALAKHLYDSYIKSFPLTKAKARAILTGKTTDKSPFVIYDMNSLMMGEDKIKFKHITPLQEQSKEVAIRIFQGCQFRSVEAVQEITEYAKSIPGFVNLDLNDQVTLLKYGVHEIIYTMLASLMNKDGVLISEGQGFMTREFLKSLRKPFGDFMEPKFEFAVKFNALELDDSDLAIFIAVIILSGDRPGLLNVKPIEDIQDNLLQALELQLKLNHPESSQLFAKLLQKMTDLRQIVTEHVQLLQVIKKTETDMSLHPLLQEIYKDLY
Chain of Peroxisome proliferator-activated receptor delta (Homo sapiens) (Q03181 whole entry, looked up): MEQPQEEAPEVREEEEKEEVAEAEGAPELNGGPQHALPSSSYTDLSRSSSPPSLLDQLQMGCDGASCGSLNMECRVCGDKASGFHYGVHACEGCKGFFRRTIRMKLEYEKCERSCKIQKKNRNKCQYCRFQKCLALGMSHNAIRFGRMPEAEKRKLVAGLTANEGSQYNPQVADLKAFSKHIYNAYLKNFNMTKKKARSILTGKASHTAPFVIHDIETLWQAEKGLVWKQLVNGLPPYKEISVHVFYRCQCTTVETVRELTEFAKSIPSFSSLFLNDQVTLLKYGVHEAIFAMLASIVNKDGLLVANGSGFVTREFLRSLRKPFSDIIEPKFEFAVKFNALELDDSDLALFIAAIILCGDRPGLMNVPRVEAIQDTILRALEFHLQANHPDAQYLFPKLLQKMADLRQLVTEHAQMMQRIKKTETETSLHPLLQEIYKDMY

CCCCCCCCO
not listed: [17] | [18] | [19]
inactive: all other assays above

OCC(CO)(CO)CO
not listed: [17] | [18] | [19]
inactive: all other assays above

COC(=O)CCCCC(=O)OC
not listed: [8]
inactive: all other assays above

CC(C)c1ccc(C(C)C)cc1
not listed: [11] | [13]
inactive: all other assays above

COC(=O)OC
not listed: [6] | [8] | [16] | [17] | [18]
inactive: all other assays above

N#CCC(=O)O
not listed: [17] | [18] | [19]
inactive: all other assays above

O=C1O[C@H]([C@H](O)CO)C(O)=C1O
not listed: [9] | [11] | [13] | [15] | [16] | [17] | [18] | [19]
inactive: all other assays above

CC(=O)CC(=O)N(C)C
not listed: [2] | [4] | [8]
inactive: all other assays above

CCN(CC)CCNC(=O)c1ccc(N)cc1
inactive: [1] | [2] | [3] | [5] | [6] | [7] | [9] | [10] | [12] | [14]

COC(=O)/C=C\C(=O)OC
not listed: [1] | [2] | [4] | [6] | [8] | [17] | [18]
inactive: all other assays above

Cc1ccc(C)c(S(=O)(=O)O)c1
not listed: [4] | [8] | [17] | [18]
inactive: all other assays above

NC1CCCCC1N (stereo unspecified)
not listed: [4] | [8] | [11] | [13]
inactive: all other assays above

CCc1cccc(CC)c1N
not listed: [4] | [15] | [16] | [17] | [18]
inactive: all other assays above

O=C(O)Cc1c[nH]c2ccccc12
not listed: [1] | [2] | [4] | [11] | [13] | [19]
inactive: all other assays above

Brc1ccc(Oc2ccc(Br)cc2)cc1
not listed: [1] | [2] | [4] | [17] | [18]
inactive: all other assays above

CS(=O)(=O)c1ccc(Cl)cc1
not listed: [4] | [17] | [18] | [19]
inactive: all other assays above

O=c1n(CCCN2CCN(c3cccc(Cl)c3)CC2)nc2ccccn12
inactive: [1] | [2] | [3] | [5] | [7] | [8] | [9] | [10] | [12] | [14]

O=C(NCC1CCCCN1)c1cc(OCC(F)(F)F)ccc1OCC(F)(F)F (stereo unspecified)
inactive: [3] | [5] | [6] | [7] | [10] | [12] | [14] | [15] | [16]
